# Experimental data taken from PubChem BioAssay (NCATS).
# Inconclusive results are not listed. A number with no mark means an inactive call. Calls come from the whole dose curve; as a rule, active = well fitted activation curve with a large enough effect; inconclusive = small, poorly fitted or top-dose-only effect; inactive = no such curve, though single readings can be large or run the other way.
# Target: Cellular tumor antigen p53 (Homo sapiens) (UniProt P04637)
# Test: Primary qHTS for small molecule compounds that upregulate eGFP-tagged delta133p53alpha (in N-terminal) cells. (AID 2060322);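 note: series mostly up to about 56 µM; 0% = DMSO vehicle and 100% = reference activator; nearly all actives have a fitted effect of over 75% in size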
# Details: NCI-H358 eGFP-delta133p53alpha fluorescence, 24 h; activation: stronger effect = higher value
# Method in brief: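 NCI-H358 cells pre-induced 24 h with 10 ng/ml doxycycline to express N-terminal eGFP-delta133p53alpha, then dosed 24 h at 37C without doxycycline; fixed, Hoechst-stained, GFP intensity by laser scanning cytometry, normalized to DMSO (0%) and 57.5 uM 5-azacytidine (100%).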
# Cellular tumor antigen p53 (Homo sapiens), sequence (P04637 whole entry, looked up): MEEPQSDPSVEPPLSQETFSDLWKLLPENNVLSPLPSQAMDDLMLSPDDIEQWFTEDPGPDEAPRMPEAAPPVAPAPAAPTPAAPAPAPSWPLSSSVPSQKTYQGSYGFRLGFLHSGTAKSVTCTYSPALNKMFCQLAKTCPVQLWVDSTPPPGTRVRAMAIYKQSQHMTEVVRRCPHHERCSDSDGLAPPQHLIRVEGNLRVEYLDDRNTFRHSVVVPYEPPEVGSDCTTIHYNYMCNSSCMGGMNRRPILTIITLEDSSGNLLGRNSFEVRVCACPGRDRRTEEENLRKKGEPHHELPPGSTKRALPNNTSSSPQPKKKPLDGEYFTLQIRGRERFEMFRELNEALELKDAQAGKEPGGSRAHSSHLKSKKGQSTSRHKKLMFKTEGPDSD
row,Compound,activation [%]
1,CCC[C@H](N[C@@H](C)C(=O)N1[C@H](C(=O)O)C[C@@H]2CCCC[C@@H]21)C(=O)OCC,-15.3
2,C/C=C/c1ccc(O)c(OC)c1,-0.837
3,COC(=O)C(c1ccccc1Cl)N1CCc2sccc2C1 (configuration not stated),10.7
4,CC(=O)N[C@@H]1[C@H](O[C@@H]2c3ccc(c(Cl)c3)Oc3cc4cc(c3O[C@H]3O[C@H](CO)[C@@H](O)[C@H](O)[C@H]3NC(=O)CCCCCCCC(C)C)Oc3ccc(cc3Cl)C[C@H]3NC(=O)[C@H](N)c5ccc(O)c(c5)Oc5cc(O)cc(c5)[C@H](NC3=O)C(=O)N[C@H]4C(=O)N[C@H]3C(=O)N[C@@H]2C(=O)N[C@@H](C(=O)O)c2cc(O)cc(O[C@H]4O[C@H](CO)[C@@H](O)[C@H](O)[C@H]4O)c2-c2cc3ccc2O)O[C@H](CO)[C@@H](O)[C@@H]1O,25.3
5,COc1ccc(C2C(=O)c3ccccc3C2=O)cc1,-15.9
6,Cc1ccc(C(=O)C(=O)O)cc1C,-13
7,CCn1c(=O)c2c(nc(C=Cc3ccc(OC)c(OC)c3)n2C)n(CC)c1=O,-8.1
8,CCCCOC(=O)c1ccc(O)cc1,-13
9,O=C(O)C(S)C(S)C(=O)O (configuration not stated),-37.9
10,CCNC(=O)[C@H]1O[C@@H](n2cnc3c(N)nc(NCCc4ccc(CCC(=O)O)cc4)nc32)[C@H](O)[C@H]1O,29.2
11,CC(C)(C)c1cc(C=O)cc(C(C)(C)C)c1O,-16.4
12,Cc1cc(NC(=O)C2=C(O)c3ccccc3S(=O)(=O)N2C)no1,-0.837
